This note sets out measurements from PubChem BioAssay (NCI).

About 83,000 compounds went through this panel and 20% of them were active in at least one assay; those are over-represented in the sample as a whole.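 How to read the values: 0–100, growth inhibition (40 = 60% inhibited); 0, no net growth; -100 to 0, cell death (-40 = 40% of starting cells died; -100 = all dead).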 Values without a mark were called inactive. How the source made its calls: active means growth percent below 10; inactive means the rest.

The test system of this experiment is OVCAR-5 ovarian. Briefly: NCI-60 one-dose screen, 48 h (100 = growth as untreated, 0 = no growth, -100 = all killed). The conditions noted are these: 10 µM unless noted.
For `COC(=O)CC1=C(c2ccc([N+](=O)[O-])cc2)CCC1=O`, the growth is 105%.

For `COc1cccc(/C=N\NC(=O)c2ccncc2)c1O`, the growth is 67%. `O=C(O)c1ccc(CNS(=O)(=O)c2ccc3ccccc3c2)cc1`: the growth is 115%. `c1cc[n+](Cc2ccnc3ccccc23)cc1`: the growth was 103%. As for `O=C(COc1cccc(/C=C2\Oc3ccc4ccccc4c3C2=O)c1)c1ccc([N+](=O)[O-])cc1`, the figure is 100%; as for `COC(=O)Nc1ccc2ccc3c(NC(=O)OC)ccc4ccc1c2c43` (tested in a mixture with another compound), 76.2%; as for `O=C(Nc1cccc(Cl)c1)Nc1cccc(Cl)c1`, 86.8%. As for `COc1cc(/C=C/c2cc(/C=C/c3ccc(O)c(OC)c3)n(C(=O)c3ccc(Cl)cc3)n2)ccc1O`, the figure is 79.9%; as for `O=C(Oc1cccc2ccccc12)c1ccccc1C(=O)c1ccccc1`, 102%; as for `CCCCCN1C(=O)CCC1=O`, 98.2%.

As for `CCC(C)C1NC(=O)C(CCNCS(=O)(=O)O)NC(=O)C(NC(=O)C(CCNCS(=O)(=O)O)NC(=O)C(NC(=O)C(CCNCS(=O)(=O)O)NC(=O)CCCCC(C)C)C(C)O)CCNC(=O)C(C(C)O)NC(=O)C(CCNCS(=O)(=O)O)NC(=O)C(CCNCS(=O)(=O)O)NC(=O)C(C(C)CC)NC1=O` (stereo not drawn), the growth was 73.1%. The value for `O=C1OC(Oc2ccccc2)(c2ccccc2)c2ccccc21` (stereo not drawn) was 99.6%; that for `N/C(=N\c1nc2ccccc2s1)NC(=O)Nc1ccccc1Cl` was 32.5%.
